GDH-TPI counter-1: inhibits GDH-TPI coupling enzymes, artifact for Mtb FBA screen; GDH-TPI coupled enzyme counterscreen, NADH absorbance; actives 1.2% (n = 360,000); inhibition, % at 4.8 µM; AID 588335; in the data active = inhibition above about 30%
Rv3671c protease: inhibits the M. tuberculosis serine protease Rv3671c; AID 2606; P9WHR9; actives 0.048% (n = 320,000); inhibition, % at 5.96 µM; in the data active = inhibition above about 38%;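 also: extracellular domain of Rv3671c used as enzyme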
Mtb bLac sens: beta-lactam sensitization of Mtb H37Rv; M. tuberculosis H37Rv growth with meropenem, percent inhibition; inhibition, % at 25 µM; actives 0.27% (n = 330,000); AID 434955; call rule not given here;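 also: growth measured after seven days incubation then overnight dye step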
Mtb UGM inh: blocks M. tuberculosis UGM enzyme. actives 0.06% (n = 320,000). purified UGM, fluorescence polarization probe displacement. inhibition, % at 10 µM. P9WIQ1; in the data active = inhibition above about 10%, passing the limit was not always enough; inconclusive = no clear call, values can overlap the other calls
Mtb FBA inh: inhibits M. tuberculosis FBA enzyme; inhibition, % at 1 µM; P9WQA3; purified M. tuberculosis FBA, fluorescence read-out; actives 2.3% (n = 360,000)
Target sequence (P9WQA3 whole entry, looked up): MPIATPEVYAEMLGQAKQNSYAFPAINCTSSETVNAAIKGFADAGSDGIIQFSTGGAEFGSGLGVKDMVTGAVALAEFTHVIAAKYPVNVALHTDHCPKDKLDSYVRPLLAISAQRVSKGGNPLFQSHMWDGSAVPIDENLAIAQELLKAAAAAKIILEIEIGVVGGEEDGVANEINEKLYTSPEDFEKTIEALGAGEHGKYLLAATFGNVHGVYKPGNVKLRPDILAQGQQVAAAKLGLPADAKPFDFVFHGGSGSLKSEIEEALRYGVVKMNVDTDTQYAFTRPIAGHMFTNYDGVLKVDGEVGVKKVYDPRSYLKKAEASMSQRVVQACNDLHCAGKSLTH
Mtb FBA inh conf: confirmation of M. tuberculosis fructose-bisphosphate aldolase inhibitors; actives 78% (n = 5,600); inhibition, % at 1 µM; purified M. tuberculosis FBA, fluorescence read-out; shares compounds with Mtb FBA inh
GDH-TPI counter-2: GDH-TPI inhibition counter-screen for FBA inhibitors. shares compounds with Mtb FBA inh. GDH-TPI coupled enzyme counterscreen, fluorescence. inhibition, % at 1 µM. actives 81% (n = 5,600); in the data active = inhibition above about 10%
Hits are given with their value; - = inactive; ? = inconclusive; . = no result given; + = active, no number. Most compounds without a hit are left out; they make up all but 3.5% or so of the library. Rule as the data show it, unless noted: active = inhibition above about 27%; inactive = the rest.

SMILES | GDH-TPI counter-1 | Rv3671c protease | Mtb bLac sens | Mtb UGM inh | Mtb FBA inh | Mtb FBA inh conf | GDH-TPI counter-2
CC(=O)Cc1nsc(NC(=O)c2ccc(Br)o2)n1 | - | - | - | - | - | . | .
Cc1cccc(CC(=O)Nc2sc(C(C)C)cc2C(=O)N2CCOCC2)c1 | - | - | - | - | - | . | .
CCn1c(SCC(=O)Nc2ccc(-c3nc4ccc(C)cc4s3)cc2)nnc1-c1ccccc1 | . | - | - | - | . | . | .
CC1CN(c2oc(-c3ccco3)nc2C#N)CC(C)O1 (stereo not given) | - | - | - | - | 88.0 | 138.5 | 92.8
COCCN1CN(S(=O)(=O)c2cccc(Cl)c2)c2nc3ccccc3nc21 | - | - | - | - | 29.4 | 53.7 | 30.0
O=C(NCCN1C(=O)S/C(=C\c2ccccc2Cl)C1=O)C1=COCCO1 | - | - | - | - | - | . | .
COCCn1c(/C=C/c2ccccc2)nc2ccccc21 | - | - | - | - | 53 | - | -
COc1ccc(O)c(/C=N/NC(=O)CCC(=O)Nc2cccc(C)c2)c1 | - | - | - | - | - | . | .
CCN1CCN(C(c2cc3cc4c(cc3[nH]c2=O)OCO4)c2nnnn2C(C)(C)CC)CC1 (stereo not given) | 32 | - | - | - | 94 | - | -
CCCc1nc2oc3c(NCCCN(C)C)ncnc3c2c2c1CCCC2 | - | - | - | - | 61 | + | +
CCCCn1nc2cc(C(=O)NCc3ccc4c(c3)OCO4)ccc2c1OCC | - | - | - | - | 33.9 | 175.8 | 140.5
CCOc1ccccc1N=Cc1c(O)c2ccccc2oc1=O | - | - | - | - | - | . | .
CCc1ccc(Nc2cnn(C34CC5CC(CC(CC(=O)O)(C5)C3)C4)c(=O)c2Cl)cc1 | - | - | - | - | - | . | .
CN(C)c1ccc(-c2cc([C@H]3[C@@H]4C=CCC[C@@]4(C)C(=O)N3Cc3ccccc3)ccc2F)cc1 | - | - | - | - | - | . | .
Cc1cc(C)c(C)c(S(=O)(=O)Nc2ccccc2C(=O)O)c1C | - | - | - | - | 27.3 | - | 10.8
CCOc1ccc(C(C)NC(=O)Cc2ccccc2F)cc1OCC (stereo not given) | - | - | - | - | - | . | .
O=C(NCCCSc1ccccc1)c1cc(Cl)ccc1O | - | . | - | - | 36 | 68 | 48
Cc1cc(C[n+]2ccccc2)c2nsnc2c1 | - | - | - | - | 31 | 97 | 72
COC(=O)c1[nH]c2cc(OC)c(OC)cc2c1NC(=O)CN1C[C@H]2C[C@@H](C1)c1cccc(=O)n1C2 | - | - | - | - | 37 | 69 | 54
C=CCNc1cc(N2CCCC2)ccc1[N+](=O)[O-] | - | - | - | - | - | . | .
Cc1cccc(NC(=O)Cn2c(/C=C/c3ccccc3)nc3ccccc32)c1 | - | - | - | - | 32 | 42 | 34
CCOCCCn1c(N)c(C(=O)Nc2sc3c(c2C(=O)OC)CCCC3)c2nc3ccccc3nc21 | - | - | - | - | 45.7 | 187.5 | 153.2
Clc1ccc(-c2cn3cc(Cl)ccc3n2)cc1 | - | - | - | - | - | . | .
CC(=O)Nc1ccc(S(=O)(=O)Nc2cccc(-c3csc(C)n3)c2)cc1 | - | - | - | - | - | . | .
Cc1ccc(NC(=O)Cn2c(=O)c(C)nc3ccccc32)cc1 | - | - | - | - | - | . | .
SMILES | GDH-TPI counter-1 | Rv3671c protease | Mtb bLac sens | Mtb UGM inh | Mtb FBA inh | Mtb FBA inh conf | GDH-TPI counter-2
COC(=O)c1ccc(Oc2c(F)c(F)nc(N3CCOCC3)c2F)cc1 | - | - | - | - | - | . | .
Nc1cc2c(cc1O)CCCC2 | - | - | - | - | - | . | .
NC(=O)c1ccc(NC(=O)CSc2nnc(-c3ccncc3)n2Cc2ccco2)cc1 | - | - | - | - | - | . | .
c1ccc2c(-c3nc4ccccc4[nH]3)cccc2c1 | - | . | . | . | 107 | 80 | 42
Cc1c(Cc2ccccc2)c(=O)oc2cc(OC(C)C(=O)NCC3CCC(C(=O)O)CC3)c(Cl)cc12 (stereo not given) | - | - | - | - | 34 | + | 190
COc1cccc(C(=O)COC(=O)c2ccc(NC(C)=O)cc2)c1 | - | - | - | - | - | . | .
Cc1ccc(CNC(=O)CN(C(=O)C2(C)CC(=O)N=C3C=CC=CN32)c2ccccc2F)cc1 (stereo not given) | - | - | - | - | 82.4 | 77.0 | 52.9
CCCCn1nc2cc(C(=O)NC[C@@H]3CCCO3)ccc2c1OCC | - | - | - | - | 63 | 124 | 95
Cc1noc(NS(=O)(=O)c2ccc(NC(=O)/C=C/c3ccccc3)cc2)c1C | - | - | - | - | - | . | .
CC(C)C1Cc2c(sc3[nH]c(=S)n(Cc4ccccc4)c(=O)c23)CO1 (stereo not given) | - | - | - | - | - | . | .
